Assay results reported in ChEMBL document CHEMBL3988442, “University of Dundee, Small-Polar-MMV Screening Library” (2021).
For some of these results: Measured potencies and affinities stand elsewhere.

What was measured:
Parameters in all cases: scale not given: direction of the effect not stated beside the values
[1] = molecular target: Protein translocase subunit SecA (Escherichia coli (strain K12)) (UniProt P10408); assay: Assay to Identify E. coli SecA ATPase Inhibitors; format: functional; details: 30 µM
Sequence of Protein translocase subunit SecA (Escherichia coli (strain K12)) (P10408 whole entry): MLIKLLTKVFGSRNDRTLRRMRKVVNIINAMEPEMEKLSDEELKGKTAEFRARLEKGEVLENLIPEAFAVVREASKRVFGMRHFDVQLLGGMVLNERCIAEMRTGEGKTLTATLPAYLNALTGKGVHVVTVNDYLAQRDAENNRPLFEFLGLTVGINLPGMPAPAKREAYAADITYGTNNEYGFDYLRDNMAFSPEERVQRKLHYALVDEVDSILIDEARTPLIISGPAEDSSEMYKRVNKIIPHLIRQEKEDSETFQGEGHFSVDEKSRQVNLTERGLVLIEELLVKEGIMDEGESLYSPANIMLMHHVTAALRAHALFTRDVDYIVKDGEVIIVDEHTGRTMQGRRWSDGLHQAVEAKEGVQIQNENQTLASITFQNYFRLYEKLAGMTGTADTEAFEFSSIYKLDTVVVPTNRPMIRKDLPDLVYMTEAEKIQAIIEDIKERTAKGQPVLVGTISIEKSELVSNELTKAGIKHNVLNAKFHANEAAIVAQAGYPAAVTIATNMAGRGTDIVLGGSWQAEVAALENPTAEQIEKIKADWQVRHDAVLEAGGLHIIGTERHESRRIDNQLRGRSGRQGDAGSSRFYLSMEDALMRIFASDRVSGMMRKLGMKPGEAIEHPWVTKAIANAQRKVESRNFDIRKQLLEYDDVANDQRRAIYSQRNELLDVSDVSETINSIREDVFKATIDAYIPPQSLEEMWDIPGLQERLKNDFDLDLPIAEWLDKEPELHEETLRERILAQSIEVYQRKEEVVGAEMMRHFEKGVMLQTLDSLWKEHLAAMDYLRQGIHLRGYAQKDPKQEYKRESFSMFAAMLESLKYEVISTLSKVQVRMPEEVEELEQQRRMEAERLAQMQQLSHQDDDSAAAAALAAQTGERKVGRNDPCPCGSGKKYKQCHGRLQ

[2] = molecular target: T1, Ubiquitin-activating enzyme e1, putative (Leishmania donovani (strain BPK282A1)) (UniProt E9BSI1); assay: Leishmania donovani Ubiquitin Activating Enzyme (LdE1); format: functional; details: 30 µM
T1 sequence (whole entry): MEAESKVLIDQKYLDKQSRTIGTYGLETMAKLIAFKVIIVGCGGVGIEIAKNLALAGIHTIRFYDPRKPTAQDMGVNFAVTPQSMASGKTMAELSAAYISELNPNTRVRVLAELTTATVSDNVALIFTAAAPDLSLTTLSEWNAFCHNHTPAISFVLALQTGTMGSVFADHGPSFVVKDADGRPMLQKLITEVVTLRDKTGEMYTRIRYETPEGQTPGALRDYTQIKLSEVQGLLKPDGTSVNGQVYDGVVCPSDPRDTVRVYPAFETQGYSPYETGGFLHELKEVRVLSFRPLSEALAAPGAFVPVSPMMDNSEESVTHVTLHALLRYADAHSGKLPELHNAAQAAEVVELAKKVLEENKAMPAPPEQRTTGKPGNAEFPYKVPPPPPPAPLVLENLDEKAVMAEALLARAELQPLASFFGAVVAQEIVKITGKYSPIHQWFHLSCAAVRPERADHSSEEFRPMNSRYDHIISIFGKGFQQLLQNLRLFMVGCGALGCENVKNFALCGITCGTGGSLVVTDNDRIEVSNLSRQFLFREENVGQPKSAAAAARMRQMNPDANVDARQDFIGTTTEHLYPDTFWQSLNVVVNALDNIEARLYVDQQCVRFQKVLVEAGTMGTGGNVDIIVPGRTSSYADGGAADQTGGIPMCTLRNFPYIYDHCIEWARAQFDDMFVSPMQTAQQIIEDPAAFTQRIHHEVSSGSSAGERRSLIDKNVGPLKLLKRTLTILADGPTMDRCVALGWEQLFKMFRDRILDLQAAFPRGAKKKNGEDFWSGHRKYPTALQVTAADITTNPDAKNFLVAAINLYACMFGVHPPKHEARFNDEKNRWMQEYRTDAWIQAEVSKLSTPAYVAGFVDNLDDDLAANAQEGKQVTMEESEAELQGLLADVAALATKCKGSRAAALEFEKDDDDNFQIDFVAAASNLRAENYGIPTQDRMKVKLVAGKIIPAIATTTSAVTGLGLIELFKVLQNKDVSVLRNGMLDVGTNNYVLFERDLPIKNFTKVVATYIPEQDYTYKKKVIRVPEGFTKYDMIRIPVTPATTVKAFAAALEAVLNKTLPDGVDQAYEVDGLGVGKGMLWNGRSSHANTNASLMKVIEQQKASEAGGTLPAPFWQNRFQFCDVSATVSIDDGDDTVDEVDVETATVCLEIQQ

[3] = molecular target: AMP-activated protein kinase, AMPK (Homo sapiens) (UniProt P54646+O43741+P54619+Q9UGJ0+Q9Y478+Q13131+Q9UGI9); assay: AMP-dependent Kinase enzyme assay. An in vitro enzyme assay that detects ADP turnover that is directly proportional to AMPK activity. This uses naive AMPK that is activated during the assay with MK-8722; format: functional; details: 30 µM
[4] = molecular target: Sialic acid-binding Ig-like lectin 9 (Homo sapiens) (UniProt Q9Y336); assay: Hs-Siglec9 ALPHAscreen SOP 20170721; details: 10 µM
Sequence of Sialic acid-binding Ig-like lectin 9 (Homo sapiens) (Q9Y336 whole entry): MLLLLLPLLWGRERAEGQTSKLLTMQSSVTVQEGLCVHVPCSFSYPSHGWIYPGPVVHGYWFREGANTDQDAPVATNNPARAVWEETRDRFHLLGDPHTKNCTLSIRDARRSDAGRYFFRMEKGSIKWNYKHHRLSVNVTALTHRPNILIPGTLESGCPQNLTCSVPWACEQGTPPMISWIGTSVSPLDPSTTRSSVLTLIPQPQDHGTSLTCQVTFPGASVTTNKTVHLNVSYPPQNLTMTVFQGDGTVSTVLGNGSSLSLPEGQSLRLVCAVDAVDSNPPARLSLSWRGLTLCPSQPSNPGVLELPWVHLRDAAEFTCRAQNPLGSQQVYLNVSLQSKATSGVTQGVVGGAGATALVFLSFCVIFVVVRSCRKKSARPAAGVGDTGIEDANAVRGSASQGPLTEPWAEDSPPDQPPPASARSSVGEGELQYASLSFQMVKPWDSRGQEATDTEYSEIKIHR

[5] = tested on: Trypanosoma cruzi; assay: Trypanosoma cruzi phosphomannomutase and mannose-1-phosphate guanylyltransferase assay; format: functional; details: 10 µM
[6] = molecular target: T2, Arginase-2, mitochondrial (Homo sapiens) (UniProt P78540); assay: in vitro enzyme assay to detect the production of urea directly proportional to the activity of Arginase II; format: functional; details: 33.3 µM; note: in the data most compounds retested in dose-response had high values
T2 sequence (whole entry): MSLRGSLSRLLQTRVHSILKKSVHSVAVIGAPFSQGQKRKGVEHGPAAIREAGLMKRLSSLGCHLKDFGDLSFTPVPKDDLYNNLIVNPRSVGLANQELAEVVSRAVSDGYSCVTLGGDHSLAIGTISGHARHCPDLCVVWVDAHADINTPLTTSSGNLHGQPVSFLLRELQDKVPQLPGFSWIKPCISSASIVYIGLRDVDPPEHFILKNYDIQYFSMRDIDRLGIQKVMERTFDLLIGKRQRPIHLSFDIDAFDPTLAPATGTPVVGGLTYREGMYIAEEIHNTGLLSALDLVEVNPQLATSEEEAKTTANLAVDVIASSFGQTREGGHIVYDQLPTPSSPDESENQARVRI

[7] = molecular target: T3, Proteasome subunit beta (Trypanosoma cruzi) (UniProt O96673); assay: Trypanosoma cruzi proteasome chymotrypsin-like activity (TcProtChymo) assay.; note: in the data most compounds retested in dose-response had high values; format: functional; details: 9.37 µM
T3 sequence (whole entry): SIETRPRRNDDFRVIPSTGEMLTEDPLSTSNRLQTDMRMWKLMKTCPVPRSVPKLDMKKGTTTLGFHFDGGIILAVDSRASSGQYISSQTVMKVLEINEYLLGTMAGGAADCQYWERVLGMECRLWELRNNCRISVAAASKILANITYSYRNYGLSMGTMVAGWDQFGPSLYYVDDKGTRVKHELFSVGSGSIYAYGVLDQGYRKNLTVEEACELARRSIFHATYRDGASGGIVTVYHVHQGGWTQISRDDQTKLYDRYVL

[8] = species on record: Homo sapiens; assay: To identify inhibition of the IFN signalling (Jak-Stat) pathway via expression of an eGFP reporter gene under the control of an IFN-stimulated response element (ISRE) containing MxA promoter.; format: functional; details: 30 µM
[9] = molecular target: T4, Tyrosyl-tRNA synthetase, putative (Trypanosoma cruzi (strain CL Brener)) (UniProt Q4DSP6); assay: Trypanosoma cruzi tyrosyl tRNA synthetase (TcYRS) _High Tyrosine SOP; format: functional; details: 30 µM; note: in the data most compounds retested in dose-response had high values
T4 sequence (whole entry): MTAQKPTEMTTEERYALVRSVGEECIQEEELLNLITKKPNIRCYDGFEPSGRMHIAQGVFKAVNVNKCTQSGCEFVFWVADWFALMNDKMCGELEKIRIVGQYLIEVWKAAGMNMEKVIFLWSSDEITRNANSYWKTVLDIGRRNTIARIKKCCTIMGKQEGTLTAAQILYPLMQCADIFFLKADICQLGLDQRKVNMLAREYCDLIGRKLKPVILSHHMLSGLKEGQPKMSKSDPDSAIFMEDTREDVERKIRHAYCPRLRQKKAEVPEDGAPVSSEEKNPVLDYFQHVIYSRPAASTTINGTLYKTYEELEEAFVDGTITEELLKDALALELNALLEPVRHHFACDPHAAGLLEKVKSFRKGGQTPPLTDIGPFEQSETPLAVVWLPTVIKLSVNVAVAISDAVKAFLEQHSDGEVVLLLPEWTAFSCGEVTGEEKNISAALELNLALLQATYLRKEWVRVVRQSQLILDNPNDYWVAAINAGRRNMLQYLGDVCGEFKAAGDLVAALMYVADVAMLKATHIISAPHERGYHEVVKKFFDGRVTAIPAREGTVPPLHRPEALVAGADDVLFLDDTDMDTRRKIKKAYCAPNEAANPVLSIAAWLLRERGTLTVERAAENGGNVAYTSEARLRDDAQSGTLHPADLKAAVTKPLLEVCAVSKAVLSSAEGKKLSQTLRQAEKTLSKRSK

[10] = molecular target: T4, Tyrosyl-tRNA synthetase, putative (Trypanosoma cruzi (strain CL Brener)); assay: Trypanosoma cruzi tyrosyl tRNA synthetase (TcYRS) SOP; format: functional; details: 30 µM
[11] = molecular target: Chromo domain-containing protein 1 (Saccharomyces cerevisiae (strain ATCC 204508 / S288c) (Baker's yeast)) (UniProt P32657); assay: ScCHD-1 Enzyme Inhibition Assay; format: functional; details: 30 µM; note: in the data most compounds retested in dose-response had high values
Sequence of Chromo domain-containing protein 1 (Saccharomyces cerevisiae (strain ATCC 204508 / S288c) (Baker's yeast)) (P32657 whole entry, the tested form may be a part): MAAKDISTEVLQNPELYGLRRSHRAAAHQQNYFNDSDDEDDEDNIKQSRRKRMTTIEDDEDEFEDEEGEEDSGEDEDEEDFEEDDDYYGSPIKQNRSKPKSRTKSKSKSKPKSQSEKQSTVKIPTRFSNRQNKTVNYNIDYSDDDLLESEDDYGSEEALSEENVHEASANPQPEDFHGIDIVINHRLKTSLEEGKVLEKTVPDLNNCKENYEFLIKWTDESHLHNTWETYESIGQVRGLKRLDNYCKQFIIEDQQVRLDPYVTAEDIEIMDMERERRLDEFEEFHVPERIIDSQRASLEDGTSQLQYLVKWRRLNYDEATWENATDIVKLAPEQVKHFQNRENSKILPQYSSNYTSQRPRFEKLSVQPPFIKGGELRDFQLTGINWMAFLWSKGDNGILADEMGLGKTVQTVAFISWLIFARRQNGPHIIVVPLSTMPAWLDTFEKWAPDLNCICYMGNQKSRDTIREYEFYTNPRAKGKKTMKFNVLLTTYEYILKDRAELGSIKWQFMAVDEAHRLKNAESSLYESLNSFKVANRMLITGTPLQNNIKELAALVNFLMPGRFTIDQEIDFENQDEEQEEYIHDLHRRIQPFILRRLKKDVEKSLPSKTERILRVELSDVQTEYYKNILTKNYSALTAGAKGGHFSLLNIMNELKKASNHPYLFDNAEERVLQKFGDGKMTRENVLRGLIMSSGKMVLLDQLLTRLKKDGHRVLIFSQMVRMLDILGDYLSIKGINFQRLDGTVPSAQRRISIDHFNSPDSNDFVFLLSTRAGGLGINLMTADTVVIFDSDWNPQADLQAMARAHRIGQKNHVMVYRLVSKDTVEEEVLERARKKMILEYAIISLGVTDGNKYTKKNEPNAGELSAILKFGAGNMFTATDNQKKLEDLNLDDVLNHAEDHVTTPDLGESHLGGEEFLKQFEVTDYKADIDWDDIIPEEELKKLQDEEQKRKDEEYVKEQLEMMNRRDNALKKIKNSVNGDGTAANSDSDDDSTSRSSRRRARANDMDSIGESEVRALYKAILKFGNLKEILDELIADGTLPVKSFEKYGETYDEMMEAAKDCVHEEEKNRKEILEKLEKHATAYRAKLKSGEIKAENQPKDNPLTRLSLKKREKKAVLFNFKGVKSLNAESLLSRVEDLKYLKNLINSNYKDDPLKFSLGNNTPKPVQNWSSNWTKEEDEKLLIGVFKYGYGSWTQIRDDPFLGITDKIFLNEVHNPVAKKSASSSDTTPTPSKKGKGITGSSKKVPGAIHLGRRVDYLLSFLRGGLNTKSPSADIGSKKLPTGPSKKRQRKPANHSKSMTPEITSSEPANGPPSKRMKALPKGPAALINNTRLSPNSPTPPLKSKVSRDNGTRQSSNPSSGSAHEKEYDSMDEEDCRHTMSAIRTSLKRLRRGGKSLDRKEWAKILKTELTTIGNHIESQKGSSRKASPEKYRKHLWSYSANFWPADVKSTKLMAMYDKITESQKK

| Compound | Percent Effect [1] | Percent Effect [2] | Percent Effect [3] | Percent Effect [4] | Percent Effect [5] | Percent Effect [6] | Percent Effect [7] | Percent Effect [8] | Percent Effect [9] | Percent Effect [10] | Percent Effect [11] |
| --- | --- | --- | --- | --- | --- | --- | --- | --- | --- | --- | --- |
| Cc1nn(C)c(N2CCOCC2)c1CNC(C)c1ccco1 (stereo not drawn) | -4.24% | 20.8% | 131% | 26.4% | 6.32% | 2.21% | 13.9% | -7.48% | 3.16% | 20.5% | -8.31% |
| CCC(=O)NCC(=O)NCc1cc(Br)ccc1OC(F)F | -3.84% | 18.7% | -6.58% | 53.5% | 3.41% | 18.8% | 7.15% | -3.97% | 7.1% | 18.5% | -8.96% |
| Cc1noc(C2CCCN(C(=O)c3ccc(Br)o3)C2)n1 (stereo not drawn) | -6.46% | 13% | -5.37% | -19.7% | 7.54% | -4.84% | 13.8% | 1.55% | 3.81% | 21.2% | -17.1% |
| Cc1nn(C)c(C)c1CNC1CCOc2ccccc21 (stereo not drawn) | -2.99% | 5.41% | -3.93% | -3.92% | -4.01% | -1.74% | 13.7% | 20% | 0% | 8.64% | -2.87% |
| Cn1cc(C2CCCN2C(=O)CCCOCc2ccccc2)cn1 (stereo not drawn) | -4.26% | 10.1% | -1.48% | -1.07% | 4.25% | -1.9% | 7.62% | 2.8% | 0.493% | 3.8% | -7.66% |
| COc1ccc(C2C3=C(COC3=O)Nc3[nH]nc(C)c32)cc1OC (stereo not drawn) | 2.08% | 6.67% | 9.48% | -1.62% | -6.68% | -10.7% | 12.8% | 8.17% | 5.29% | 10.3% | -11% |
| Cc1noc(C)c1CNC(=O)N1CCC(CO)CC1 | -1.26% | 13.7% | -4.05% | 6.04% | 2.18% | -1.2% | 7.62% | 23.9% | 7.29% | 16.1% | -0.505% |
| NC(=O)C1CCCN1Cc1cccc(NC(=O)c2ccsc2)c1 (stereo not drawn) | -3.24% | 13.3% | 0.719% | 13.7% | 3.6% | 10.4% | 20.2% | 11.8% | 10.4% | 18.5% | -10.5% |
